Measured values reported in the supplement of paper PMC12350171.
Structures can show the parent of a compound that is named as a salt. Values without a mark were called inactive.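 How the source made its calls: active = AUC significantly below DMSO controls by Student t-fit with adjusted P under 0.01; inactive = not significantly reduced.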

test system: Haemophilus parainfluenzae; test: growth AUC normalised to DMSO control (fraction of control); higher = less growth inhibition, active = hit call of the paper; settings: 20 µM
Method in brief: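 Pathogens were passaged twice under anaerobic conditions, then inoculated into pre-reduced mGAM plates at a starting OD578 of 0.01, with compound at 20 μM and 1% DMSO, and sealed with breathable membranes. For Haemophilus parainfluenzae, the medium was supplemented with hemin and NAD. OD578 was read every hour for 24 h in three biological replicates. Growth-curve AUC was calculated by the trapezoidal rule up to the exponential-to-stationary transition and normalised to DMSO controls on the same plate.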

SMILES | growth AUC normalised to DMSO control
CCn1cc(C(=O)O)c(=O)c2cc(F)c(N3CCNC(C)C3)c(F)c21 (stereo not drawn) [Lomefloxacin hydrochloride] | 0.04 (active)
CCCCNc1c(C(=O)OCC)c(C)nc2c1cnn2CC [Tracazolate hydrochloride] | 1.04
C[C@H]1C[C@@H]2[C@H]([C@@H](O)C[C@@]3(C)[C@H]2CC[C@]3(O)C(=O)CO)[C@@]2(C)C=CC(=O)C=C12 [Methylprednisolone, 6-alpha] | 0.996
Nc1ccc(S(=O)(=O)Nc2ccccn2)cc1 [Sulfapyridine] | 0.976
CCCCc1nc(Cl)c(CO)n1Cc1ccc(-c2ccccc2-c2nnn[nH]2)cc1 [Losartan] | 1.45
CCCNC(C)(C)COC(=O)c1ccccc1 [Meprylcaine hydrochloride] | 1.03
O=C(COc1ccc(Cl)cc1)N1CCN(Cc2ccc3c(c2)OCO3)CC1 [Fipexide hydrochloride] | 0.836
CCCNCC(O)COc1ccccc1C(=O)CCc1ccccc1 (stereo not drawn) [Propafenone hydrochloride] | 1.01
